Several values for one entry are separate records, joined by “and”; a condition that tells them apart may be missing. Equal entries are not always repeated. The source holds several records for some structures; these can differ, active in one and inactive in another. Activity calls are given as the source filed them. Rule for the calls: active = hit-call score of the fitted dose curve at least 0.9, where 1 is the maximum; inactive = score below 0.9.
Test: BSK_3C_uPAR: BioMAP Diversity Plus: 3C Assay for Urokinase-type plasminogen activator receptor (uPAR) Biomarker Activity (AID 2282998)
Conditions: BioMAP 3C HUVEC, uPAR biomarker ELISA; actives raise or lower the signal
Experimental: BSK_3C is a cell-based, multiplexed-readout assay that uses umbilical vein endothelium, a human vascular primary cell, with measurements taken at 24 hours after chemical dosing in a 96-well plate.BSK_3CAR is an assay component measured in the BSK_3C assay. It measures uPAR antibody related to regulation of gene expression using ELISA technology.Data from the assay component BSK_3CAR was analyzed into 1 assay endpoint. This assay endpoint, BSK_3CAR, was analyzed with bidirectional fitting relative to DMSO as the negative control and baseline of activity. Using a type of binding reporter, gain or loss-of-signal activity can be used to understand changes in the signaling as they relate to the gene PLAUR. Furthermore, this assay endpoint can be referred to as a primary readout, because this assay has produced multiple assay endpoints where this one serves a signaling function. To generalize the intended target to other relatable targets, this assay endpoint is annotated to the cytokine intended target family, where the subfamily is plasmogen activator.
The levels of cell surface (or secreted, indicated by the prefix "s") biomarker endpoints were measured by ELISA. Overt cytotoxicity to cells in confluent adherent cultures (all systems other than the BT system) was assessed by measuring total protein levels using sulforhodamine B (SRB) staining in parallel cultures at the time of biomarker measurements, indicated as SRB endpoints. For proliferation assays for adherent cell types, individual cell types are cultured at sub-confluence and relative cell numbers quantified by SRB staining at time points optimized for each system (48 h: 3C and CASM3C systems; 72 h: BT and HDF3CGF systems; 96 h: SAg system). SRB was performed by staining cells with 0.1% SRB after fixation with 10% TCA and reading wells at 560 nm.Viability and proliferation of PBMC (T cells) was quantified by Alamar Blue reduction for the SAg and BT systems. For PBMC viability (referred to as PBMC Cytotoxicity within the assay endpoint names), cells were plated (75,000/well in a 96-well plate) and then chemical samples added for 1 h before addition of activators, SEB and TSST-1 (20 ng/mL final concentration each). Cells were incubated for 90 h. Then, Alamar Blue (20 uL/well) (Invitrogen, Cat DAL1100) was added for 6 h, and the plates were read with a fluorescence microplate reader at 546/580 nm (excitation/emission). For PBMC proliferation, cells were plated and activated as above but incubated for only 16 h prior to addition of Alamar Blue. Plates were read after 6 h.
With `CCCCN(CCO)CCO` the outcome was “inactive”. In the case of `C=C(F)C(=O)OC(C(F)(F)F)C(F)(F)F`, the outcome was “inactive”. In the case of `CCCCCCCC1CCCC1=O` (stereo not given), the AC50 was 34.5 µM (active). With `Nc1ccc(N)c([N+](=O)[O-])c1` the outcome was “inactive”. In the case of `CC(=O)OC(C)(C)C1CC=C(C)CC1` (stereo not given), the AC50 was 32.3 µM (active). In the case of `CC(C)CCCC(C)(C)O`, the outcome was “inactive”. For `NC(=O)c1c(Cl)cccc1Cl`, the outcome was “inactive”. With `c1ccc(OCCOc2ccccc2)cc1` the outcome was “inactive”. In the case of `CC(C)Cc1ccc(C(C)C(=O)O)cc1` (stereo not given), the outcome was “inactive”. With `O=C(O)C(F)(F)OC(F)(F)C(F)(F)OC(F)(F)C(F)(F)C(F)(F)C(F)(F)F` the outcome was “inactive” and the AC50 was 38.7 µM (active). In the case of `CC=CC(=O)C1=C(C)C=CCC1(C)C`, the outcome was “inactive”. In the case of `C=C(C)C(N)=O`, the outcome was “inactive”. For `CCOC(=O)C=Cc1ccccc1`, the outcome was “inactive”. In the case of `COC(=O)c1ccc(C(=O)OC)cc1`, the outcome was “inactive”. For `CCOC(=O)CCCCCCCCC(=O)OCC`, the outcome was “inactive”. With `C[C@]12CC[C@@H]3c4ccc(O)cc4CC[C@H]3[C@@H]1CC[C@@H]2O` the AC50 was 11.9 µM (active). In the case of `O=S1(=O)CC(Cl)(Cl)C(Cl)(Cl)C1`, the AC50 was 0.695 µM (active). With `CCC(=O)OCC=Cc1ccccc1` the AC50 was 20 µM (active). With `CC1(C)[C@H](C=C(Cl)Cl)[C@H]1C(=O)OCc1cccc(Oc2ccccc2)c1` the outcome was “inactive”. In the case of `O=C(O)C(F)(F)C(F)(F)C(F)(F)C(F)(F)C(F)(F)C(F)(F)C(F)(F)C(F)F`, the outcome was “inactive”. With `COc1ccccc1NC(=O)CC(C)=O` the outcome was “inactive”. For `CC(C)(C)c1cccc(O)c1`, the AC50 was 0.016 µM (active). With `c1ccc(Sc2ccccc2)cc1` the AC50 was 32 µM (active). For `CCCCCCCCCC(=O)OCC`, the AC50 was 29.1 µM (active). In the case of `C=CC(=O)OCC(CO)(COC(=O)C=C)COC(=O)C=C`, the AC50 was 0.443 µM (active). For `O=S(=O)(O)C(F)(F)C(F)(F)OC(F)(F)C(F)(F)F`, the outcome was “inactive”. For `c1ccc2c(c1)-c1ccc3ccc4cccc5cc-2c1c3c45`, the AC50 was 0.667 µM (active). In the case of `C=C1CC/C=C(\C)CC[C@@H]2[C@@H]1CC2(C)C`, the AC50 was 33.9 µM (active). In the case of `OCC(F)(OC(F)(F)C(F)(OC(F)(F)C(F)(F)C(F)(F)F)C(F)(F)F)C(F)(F)F` (stereo not given), the outcome was “inactive”. For `CC1=CC(C)C(C=O)C(C)C1` (stereo not given) (tested in a mixture with another compound), the outcome was “inactive”. In the case of `CCn1cc(C(=O)O)c(=O)c2ccc(C)nc21`, the outcome was “inactive”. For `CCCO[Si](OCCC)(OCCC)OCCC`, the outcome was “inactive”. With `CC/C(=C(\c1ccccc1)c1ccc(OCCN(C)C)cc1)c1ccccc1` the AC50 was 5.43 µM (active) and 5.65 µM (active). With `CC(=O)OCC=C(C)CCC=C(C)CCC=C(C)C` the outcome was “inactive”. For `CC(=O)CCC=C(C)CCC=C(C)C`, the outcome was “inactive”. With `CCCCOCCOCCO` the outcome was “inactive”. For `O=C(c1ccc(OCCN2CCCCC2)cc1)c1c(-c2ccc(O)cc2)sc2cc(O)ccc12`, the AC50 was 22.3 µM (active). With `C=C(C)C(=O)OCCC(F)(F)C(F)(F)C(F)(F)C(F)(F)C(F)(F)C(F)(F)C(F)(F)C(F)(F)F` the outcome was “inactive”. For `O=C1OC2(c3ccc(O)cc3Oc3cc(O)ccc32)c2ccccc21`, the outcome was “inactive”.

— PubChem BioAssay (EPA / NIEHS)
